Test results reported in ChEMBL document CHEMBL4513216, “Probing the Open Global Health Chemical Diversity Library for Multistage-Active Starting Points for Next-Generation Antimalarials” (ACS Infect Dis, 2020).
The campaign covered roughly 65,000 compounds. About 2,100 (3.2%) showed an effect of 50% or more. The median lay at about -52%. The sample holds strong results, similar compounds and a random draw of the others, so the mix is not that of the screen.

test system: Plasmodium falciparum; test: Screen against P. falciparum Asexual Blood Stage (ABS), at 5uM; assay type: functional, Dd2; settings: tested at 5 uM

SMILES | INHIBITION [%]
NC(=O)c1nc2c(s1)CCN(C(=O)Nc1cccc(Cl)c1)CC2 | -91.8
CCCOC1CCCN(c2ccnc(C(=O)NCc3ccco3)c2)C1 (configuration not stated) | 64.2
COCCNCc1cc2c(C)cc(C)cc2n2c(=O)n(C)nc12 | -43
Cc1c(C)n(Cc2ccccn2)c2nc3c(c(N)c12)CCCCC3 | 23.7
CCN(Cc1ccncc1)C(=O)CCn1c(C)cc2ccccc21 | 56.5
Cc1ccc(N[C@@H]2CN(Cc3cc(C)on3)C[C@@H]3CCCO[C@@H]32)nn1 | -84.9
COc1cc(CNCc2ccc(C(C)O)cc2)cc2c1OCO2 (configuration not stated) | 9.88
Cc1cc(-c2cnc(NC3CCCCC3)nc2-c2ccco2)on1 | -49.1
CN(C)C(C)(C)CNC(=O)C(C)(C)c1ccccc1F | 53.3
Cc1ccc(CN(Cc2nc3c(cnn3C)c(=O)[nH]2)C(C)C)s1 | -67.1
CN1CCC(NCC2(O)CCCN(Cc3ccccc3F)C2=O)CC1 (configuration not stated) | 7.93
N[C@@H]1CCCN(C(=O)Cc2c[nH]c3ccccc23)[C@H]1c1ccccc1F | 65.8
Cn1cc(N2CC3(CCN(Cc4ccsc4)CC3)OCC2=O)cn1 | -22.1
Cc1cnn(C2CN(Cc3nnc(Cc4ccccc4)o3)C2)c1 | 51.8
CS(=O)(=O)N1Cc2ccnn2CC(C(=O)NCc2cccnc2)C1 (configuration not stated) | -95.4
CCOc1ccc(CN(CCC#N)CCN2CCOCC2)cc1OC | -99
CCOCCCNC(=O)c1cc(C)nc(N2CCCCC2)n1 | -133
CCCn1c(NCCc2ccccc2)nc2c(C)nn(C)c2c1=O | -42.9
Cc1cc(-c2cccnc2)nc(C2CCCN2S(C)(=O)=O)n1 (configuration not stated) | -29.8

SMILES | INHIBITION [%]
COc1ccccc1C(C)N(C)Cc1nc2c(cnn2C)c(=O)[nH]1 (configuration not stated) | -62.4
Cc1csc(N2CCCN(C(=O)C3(C#N)CCCC3)CC2)n1 | 63
Cc1n[nH]c(C)c1-c1cc(-c2ccc[nH]2)nc(N)c1C#N | -185
CC(C)(C)NC(=O)C1CSCN1C(=O)CCc1ccco1 (configuration not stated) | -87.6
Cc1cccc(C)c1OC1CCN(Cc2ccn(C)c(=O)c2)CC1 | -30.1
COCC(c1cccc(C(F)(F)F)c1)N(C)C(=O)c1cnccn1 (configuration not stated) | 48.8
CC(C)CNC(=O)c1nc(COc2ccc3c(c2)OCO3)no1 | -58.7
CC(C)c1cncnc1-c1cc(F)cc2c1OC(CN)C2 (configuration not stated) | 29.4
CN(C)CC1CSCCCN1C(=O)c1ccc(C(C)(C)C)cc1 (configuration not stated) | 2.97
COCCn1cncc1CN1CCCC(C)(c2ccccc2)C1 (configuration not stated) | 61.5
Cc1ccc(C(=O)N2CCC(c3n[nH]c(C4CC4)n3)CC2)cc1F | -91.9
Cc1cc(C)c(CN2CCCC23Cc2ccccc2CNC3=O)c(C)c1 (configuration not stated) | 8.96
C[C@@H]1CN(c2nc(N)nc3c2CCC3)CC[C@@]1(O)C1CCC1 | 68.5
COCCN(CCOC)C(=O)c1cnn(C)c1C | -57.9
O=C(CCn1cccn1)NCCOc1ncc(Cl)cc1Cl | 18.7
Fc1ccc(-n2cccn2)c(CN2CCCCC2CCn2ccnc2)c1 (configuration not stated) | 7.69
O=C([C@@H]1CC[C@@H]2[C@@H](CCN2Cc2ccoc2)O1)N1CCCC1 | -94.6
Cc1cc(C)n(CC2CCCN2C(=O)c2c(C)noc2C)n1 (configuration not stated) | -97.8
CCc1cc(N(C)Cc2noc(CC(C)C)n2)ncn1 | -78.3

SMILES | INHIBITION [%]
COc1ccc([C@@H]2CN(Cc3cccnc3N)C[C@H]2NC(C)=O)cc1 | -59.7
O=C1Nc2ccccc2C1C1CCN(C(=O)C2CC2)CC1 (configuration not stated) | -87.8
O=C(NCCN1CCCCC1)c1ccn(-c2ccc(F)cc2)n1 | 46.1
Cc1cnn(CC2CCCCN2C(=O)Cc2cn3ccsc3n2)c1 (configuration not stated) | -120
CN1CCCCc2c1nc1c(c2N)CCCC1 | 63.8
Cc1csc(CNCC(C)c2nc3ccccc3o2)n1 (configuration not stated) | -27.8
COc1ccc(-c2cn3c(n2)CO[C@@H](CNCc2nccn2C)C3)cc1 | 21.3
COc1cc(CNCc2ccco2)ccc1OCCO | -66.2
OC1(CNCCN2CCc3ccccc32)CNCCOC1 (configuration not stated) | -0.439
CN1CCN(Cc2cn3c(n2)CN(C(=O)N2CCOCC2)CC3)CC1 | -121
Cc1cccc(Nc2cc(C3CCCN(CC(N)=O)C3)ccn2)n1 (configuration not stated) | -10.4
CCCS(=O)(=O)N1C[C@@H]2CN(Cc3cnn(C)c3)CCO[C@@H]2C1 | -67.3
CC(C)CN1C(=O)C2(CCN(Cc3nccs3)C2)c2ccccc21 (configuration not stated) | -54.5
COCc1nc(N(C)C)ncc1C(=O)OC | -29.3
Cc1cc(C[C@@H]2COC[C@H]2NCc2ccc(Cl)c(Cl)c2)on1 | -65.7
CC(C)NC(=O)CCN1CCCC1c1cccc2c1OCCO2 (configuration not stated) | 53.4
Cc1noc(C)c1C(=O)NCC1CCCCN1Cc1ccccc1 (configuration not stated) | -3.72
CCc1c(C)nc2cc(C3CCN(Cc4cccnc4)C3)nn2c1O (configuration not stated) | -81.6
CN(Cc1ccc(N(C)C)cc1)C(=O)c1cc2c([nH]c1=O)CCCC2=O | 50.8
